The text below walks through data of PubChem BioAssay AID1438 (Sanford-Burnham Center for Chemical Genomics, 2008).

The whole screen tested about 2,200 compounds, of which about 45 (2%) were called active. These entries were drawn from the full list. Entries with a potency or affinity are not part of this list. Values without a mark were called inactive. No rule for the calls is given here.

In general, inhibition refers to the drop in the measured response relative to a control, in per cent.

The target of the assay is Runt-related transcription factor 1 (Homo sapiens) + Core-binding factor subunit beta (Homo sapiens) (UniProt Q01196+Q13951). The experiment in a line: inhibitors of RUNX1 Runt–CBFb-SMMHC binding, biochemical, TR-FRET (AID 1438). The following applies: TR-FRET Runt domain–CBFb-SMMHC binding, at 20 µM, active compounds read high. Background: Time-resolved FRET reads energy transfer from a long-lived donor to a nearby acceptor.
Runt-related transcription factor 1 (Homo sapiens) + Core-binding factor subunit beta (Homo sapiens), sequence (Q01196 whole entry, looked up, the tested form may be a part): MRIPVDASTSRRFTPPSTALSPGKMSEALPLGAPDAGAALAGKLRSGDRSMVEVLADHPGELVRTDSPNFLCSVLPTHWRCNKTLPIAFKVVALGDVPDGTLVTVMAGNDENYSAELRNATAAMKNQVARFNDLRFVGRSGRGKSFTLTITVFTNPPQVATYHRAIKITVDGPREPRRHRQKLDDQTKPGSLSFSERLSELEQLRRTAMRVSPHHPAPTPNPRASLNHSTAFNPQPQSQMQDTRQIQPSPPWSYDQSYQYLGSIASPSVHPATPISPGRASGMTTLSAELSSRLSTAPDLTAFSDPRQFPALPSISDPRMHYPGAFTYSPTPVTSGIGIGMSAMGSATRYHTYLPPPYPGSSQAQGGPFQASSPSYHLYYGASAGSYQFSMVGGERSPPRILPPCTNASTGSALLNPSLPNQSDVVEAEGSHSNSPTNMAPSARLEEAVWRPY
Runt-related transcription factor 1 (Homo sapiens) + Core-binding factor subunit beta (Homo sapiens), sequence (Q13951 whole entry, looked up, the tested form may be a part): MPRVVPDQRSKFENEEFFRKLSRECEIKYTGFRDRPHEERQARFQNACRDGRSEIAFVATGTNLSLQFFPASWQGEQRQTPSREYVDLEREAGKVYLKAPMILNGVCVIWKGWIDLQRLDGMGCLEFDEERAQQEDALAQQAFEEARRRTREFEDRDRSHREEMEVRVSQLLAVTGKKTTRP
Consider `CC(=O)N1c2ccccc2C2(O)N=C(C)SC12` (stereo not drawn), for which the inhibition is 28.9%.
With `CCOC(=O)c1c(NC(=O)C(F)(OC)C(F)(F)F)sc2c1CCN(C)C2` (stereo not drawn) the figure was -4.1%; with `CCc1nnc(NS(=O)(=O)c2ccc(N/C=C/C(=O)c3ccc(OC)cc3)cc2)s1`, -1.7%.
With `COC(=O)C1=CN(CC2CCCO2)C=C(C(=O)OC)C1c1ccccc1C(F)(F)F` (stereo not drawn) the figure was 45.6%.
Next, `CCOC(=O)c1cc2c(=O)n3ccccc3nc2n(Cc2ccco2)c1=NC(=O)c1cccc(OC)c1`: -10.1%; `CCN1CCc2nc(SCC(=O)Nc3ccc(OC)cc3)c(C#N)cc2C1`: 20.7%.
On to `Cn1c(C(=O)NCCC2=CCCCC2)cc2c(=O)n3ccccc3nc21`, for which the inhibition was 34.3%.
Next, `O=C(O)CSc1c2c(nc3cc(C(=O)N4CCOCC4)ccc13)CCCC2`: -4.9%.
With `CCCCNC(=O)c1cc2c(=O)n3cccc(C)c3nc2n(Cc2ccccc2)c1=N` the figure was 33.9%; with `CN(C)CCNc1c2c(c(C#N)c3nc4ccccc4n13)CCCC2`, 21.3%.
`O=S(=O)(Nc1ccc(-c2nc3cccnc3s2)cc1)c1cccs1`: the inhibition was 29.2%.
With `COc1cc(-c2nnc(SCc3cc(=O)oc4cc(O)c(O)cc34)o2)cc(OC)c1OC` the figure was 49.9%.
Next, `O=C(c1cc2ccccc2oc1=O)N1CCN(CCc2ccccc2)CC1`: 55.2% (active).
With `Cc1ccc(C2C3=C(CC(C)(C)CC3=O)Nc3[nH]c(=S)[nH]c(=O)c32)cc1` (stereo not drawn) the figure was 39.6%; with `O=C1CCCC2=C1C(c1ccc(Br)cc1)c1c([nH]c(=S)[nH]c1=O)N2` (stereo not drawn), 42.6%.
Turning to `Cc1c(O)ccc2c3c(c(=O)oc12)CCC(C)C3` (stereo not drawn), the inhibition is 19.7%.
For `COc1ccc(C2c3ccc(O)cc3Oc3ncn(CC(C)C)c(=N)c32)cc1` (stereo not drawn), the inhibition was -6.8%.
Next, `N#Cc1c(NCCO)nc(NCc2ccccc2)c2c1CCN(Cc1ccccc1)C2`: 48.5%; `CCn1nc(NC(=O)C2CCCO2)c2cc3cccc(C)c3nc21` (stereo not drawn): 2.1%.
With `Cn1c(=N)c(S(=O)(=O)c2ccc(F)cc2)cc2c(=O)n3ccccc3nc21` the figure was 47.6%.
`Cc1cccc2cc(C#N)c(NCCNS(=O)(=O)c3ccccc3)nc12`: the inhibition was -12.6%.
With `COc1ccc(/C=C2/C(=O)ON=C2c2ccccc2)cc1OC` the figure was -3.7%; with `CC1=CC(c2ccc(Cl)cc2)n2nc(NC(=O)CCC(=O)O)nc2N1` (stereo not drawn), -7.4%.
With `N#Cc1c(NC(=O)CSc2ncc(-c3ccccc3)n2CC2CCCO2)sc2c1CCCC2` (stereo not drawn) the figure was -3.3%; with `Cc1nc2[nH]c(=O)c3c(n2n1)NC1=C(C(=O)CC(C)(C)C1)C3c1ccc(F)cc1` (stereo not drawn), 46.7%.
Next, `Cc1ccc2[nH]cc(C(=O)CN3CCC4(CC3)OCCO4)c2c1`: 2.6%; `Cc1ccc(C2C=C(c3ccccc3)Nc3nc(N4C(=O)CCC4=O)nn32)cc1` (stereo not drawn): -11.2%.
On to `CCOC(=O)CCc1c(C)c(C#N)c2nc3ccccc3n2c1-n1ccnc1`, for which the inhibition was -4%.
Turning to `CCOC(=O)Cc1csc(/N=C/c2c(O)n(-c3ccc(C)c(C)c3)c(=O)c3ccccc23)n1`, the inhibition is 5%.
With `COC(=O)Cc1c(C)c2cc(Cl)c(OC(=O)c3ccco3)cc2oc1=O` the figure was 19.4%.
For the compound `CCOC(=O)C1=C(Cc2ccc(C)cc2)C(=O)c2ccccc2C1=O`, the inhibition was 45.1%.
Consider `CNS(=O)(=O)c1ccc2nc(NC(=O)c3ccc(N4C(=O)CCC4=O)cc3)sc2c1`, for which the inhibition was -3.6%.
Next, `COc1ccc(CCn2c(=N)c(C(=O)NCc3ccco3)cc3c(=O)n4cccc(C)c4nc32)cc1`: 21.9%.
Regarding `COCCCNC(=O)c1c(N)n(-c2ccccc2)c2nc3ccccc3nc12`, the inhibition is -6.7%.
Next, `O=C(O)c1c2c(nc3ccccc13)/C(=C/c1ccc(O)cc1)CC2`: -6.6%.
Next, `CCOC(=O)c1cc2c(ccc3ccccc32)oc1=O`: -0.5%.
In the case of `CNC(=O)/C(C#N)=C/c1c(N(Cc2ccccc2)Cc2ccccc2)nc2c(C)cccn2c1=O`, the inhibition was -14.8%.
As for `O=C(c1ccccc1)c1cc2ccc(O)cc2oc1=O`, the inhibition was -8.4%.
Next, `Cn1c(=O)nc2n(Cc3ccccc3)c3ccccc3cc-2c1=O`: 36.1%; `CCOCCCn1c(=N)c(C(=O)NCc2ccc3c(c2)OCO3)cc2c(=O)n3cccc(C)c3nc21`: 1.9%; `CCOC(=O)c1cc2c(=O)n3ccccc3nc2n(Cc2ccco2)c1=NC(=O)c1ccc(OC)cc1`: -16.9%.
With `N#C/C(=C(/O)CCCl)c1ccccn1` the figure was -8%.
With `Cc1c2c(n3c(nc4ccccc43)c1C#N)N(CCN(C)C)CC2` the figure was -12.2%.
On to `N=c1c(C(=O)NCc2ccc(F)cc2)cc2c(=O)n3ccccc3nc2n1Cc1cccnc1`, for which the inhibition is 48.7%.
Next, `Cc1ccc(C)c(OCCn2cc(/C=C(\C#N)C(=O)NCc3ccco3)c3ccccc32)c1`: 17.3%.
`COc1cc(/C=N/N2CCN(C3c4ccccc4-c4ccccc43)CC2)cc(OC)c1O`: the inhibition is 33.8%.
Regarding `Cc1cccn2c(=O)c3cc(S(=O)(=O)c4ccc(F)cc4)c(=N)n(Cc4ccco4)c3nc12`, the inhibition is -6.5%.
Next, `COc1c(O)ccc2c1CN1CCc3cc4c(cc3C1C2)OCO4` (stereo not drawn): -9.6%; `N#Cc1c(N)[nH]c(=S)c(C#N)c1-c1ccccc1`: -64.2%; `CCCOc1c(Br)cc(C2C3=C(CCCC3=O)N(CC)C3=C2C(=O)CCC3)cc1OC`: -13.6%.
In the case of `Cc1cccn2c(=O)c3cc(C(=O)NCC4CCCO4)c(=N)n(CCN4CCOCC4)c3nc12` (stereo not drawn), the inhibition is 11.3%.
Next, `COc1ccc(/C=C2\CCc3c2nc2ccccc2c3C(=O)O)cc1OC`: -11.1%; `CCOC(=O)c1cc2c(=O)n3ccccc3nc2n(CC2CCCO2)c1=NC(=O)/C=C/c1ccccc1` (stereo not drawn): 3.6%.
Next, `CSc1nc(NCCCO)c2c3c(sc2n1)CN(C)CC3`: -10.5%.
In the case of `CCN1CCc2c(C#N)c(N3CCOCC3)nc(NCc3ccccc3)c2C1`, the inhibition was 35.4%.
With `CN1CCN(Cc2c(O)ccc3cc(-c4ccccn4)c(=O)oc23)CC1` the figure was -17.3%.
With `Cc1cc(N2C(=O)C=CC2=O)c([N+](=O)[O-])cc1C` the figure was 52.7% (active).
With `COc1ccc(CCn2c(N)c(C(=O)NCc3ccco3)c3nc4ccccc4nc32)cc1` the figure was 46.3%.
